BCR signal inh: inhibitors of chronic active B-cell receptor signaling; ABC-DLBCL IkBa-CBG/CBR reporter, luminescence ratio, 4 h; Potency, µM (top dose mostly 46.1 µM), most hits filed as inhibitors; actives 0.05% (n = 340,000); AID 493014; active = well fitted inhibition curve with a large enough effect in the signal ratio, with a control signal flat, not every such curve was filed as active; inconclusive = small, poorly fitted or top-dose-only effect, or effect the other way, or a change in a side signal; the % refers to the signal ratio
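Concentration-response series (up to 46 uM) were applied to TMD8 dual-reporter cells for 4 h at 37C with doxycycline. Green/red ratio, after filter-overlap correction, defined %Activity; red signal alone was normalised to basal cells and zero luminescence.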
DRD3 agonist: agonists of human D3 dopamine receptor; P35462; D3R DiscoveRx beta-arrestin cells, luminescence, 90 min; max activation, %; actives 0.58% (n = 410,000); AID 652048; in the data active = max activation above about 30%
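Agonist mode: compounds and dopamine controls were applied to plated cells for 90 min at 37 degrees C after an overnight attachment at 1500 cells/well. Luminescent read-out followed 30 - 60 minutes at room temperature with DiscoveRx detection reagent.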
D1 ag: agonists of human D1 dopamine receptor; P21728; HEK293 T-REx D1 cells, calcium flux, agonist mode; activation, % at 2 µM; actives 1% (n = 360,000); AID 504660; in the data active = activation above about 30%
Target sequence (P21728 whole entry, looked up): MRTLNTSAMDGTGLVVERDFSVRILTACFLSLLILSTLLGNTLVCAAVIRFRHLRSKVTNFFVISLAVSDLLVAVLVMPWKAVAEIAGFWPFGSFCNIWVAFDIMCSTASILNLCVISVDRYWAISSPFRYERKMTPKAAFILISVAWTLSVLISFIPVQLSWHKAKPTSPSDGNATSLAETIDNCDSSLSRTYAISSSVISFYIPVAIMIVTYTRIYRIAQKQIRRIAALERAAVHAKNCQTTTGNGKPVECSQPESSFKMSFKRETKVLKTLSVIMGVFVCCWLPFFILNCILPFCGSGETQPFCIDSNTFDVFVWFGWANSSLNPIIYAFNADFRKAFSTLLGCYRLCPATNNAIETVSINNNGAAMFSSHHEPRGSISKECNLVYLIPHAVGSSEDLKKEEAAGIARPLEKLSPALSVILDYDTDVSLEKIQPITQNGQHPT
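Inducible HEK293 T-REx D1 cells, force-coupled to calcium signalling, were plated at 4000 cells/well with tetracycline and held overnight at 30 C. After no-wash calcium dye loading, compound-evoked calcium rise over 180 s flagged agonists.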
D1 antagonist: human D1 dopamine receptor antagonism; actives 3.2% (n = 360,000); P21728; HEK293 TREx D1 cells, calcium flux, dopamine EC80; stronger effect = lower value; AID 504652; activity change, negative = inhibition, % at 10 µM; in the data active = activity change below about -30%
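Cells carrying a force-coupled, tetracycline-inducible human D1 receptor report calcium flux. Each well gets a 10 s baseline, compound with 180 s monitoring, then an EC80 dopamine stimulus with a second 180 s kinetic read.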
D1 potentiator: enhances dopamine response at the human D1 receptor. actives 0.036% (n = 360,000). P21728. potentiation, % at 10 µM. HEK293 TREx D1 cells, calcium flux, dopamine EC20 potentiation; in the data active = potentiation above about 30%
DRD3 antagonist: D3 dopamine receptor (human) antagonism; P35462; D3R cells, DiscoveRx beta-arrestin luminescence, antagonist mode; stronger effect = lower value; max response, negative = inhibition, %; actives 2.5% (n = 360,000); AID 652054; in the data active = max response below about -50%; inconclusive = no clear call, values can overlap the other calls
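Cells expressing the human receptor were seeded at 1500 cells/well, incubated overnight at 37 degrees C in 5% CO2, then exposed to library compounds with dopamine controls for 90 minutes at 37 degrees C before luminescent detection.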
Numbers stand for hits; 0 = inactive; ? = inconclusive; - = not tested or not shown. Compounds with a hit are over-represented: about 6% of the library has one in this group of screens.

SMILES	BCR signal inh	DRD3 agonist	D1 ag	D1 antagonist	D1 potentiator	DRD3 antagonist
Cn1nnnc1SCC(=O)Nc1cccc([N+](=O)[O-])c1	0	0	0	0	0	0
CC(=NCCc1ccccc1)C1=C(O)CSC1=O	0	0	0	-46	0	0
Cc1ccc(C(O)c2ncc(-c3ccccc3)[nH]2)c(C)c1 (centres undefined)	-	0	-	-	-	0
COCCCNCCCCOc1ccc(Br)cc1C	0	0	37	-35	0	-97
O=C(NCc1ccccc1)c1cccc(COc2ccc(Cl)cc2)c1	0	0	38	0	0	0
O=c1c(S(=O)(=O)c2cccc(Cl)c2)cn(Cc2ccccc2)c2cc(N3CCOCC3)c(F)cc12	-	0	0	0	0	-
CCCc1cnc2c(c1SCC(=O)Nc1ccc(C)c(Cl)c1)c(=O)n(C)c(=O)n2C	0	0	0	-	0	-
Cc1ccccc1CSc1nc2c(sc3ccccc32)c(=O)n1CCCC(=O)NCCCOC(C)C	-	0	0	-40	0	-
O=C(NCc1ccccc1Cl)c1cc2ccccc2o1	-	0	34.1	-32.6	0	-
COc1ccc(Cn2ccc3nc(C)c(C(=O)NCc4cccc(OC)c4)cc3c2=O)cc1	-	0	0	0	0	-
Cc1ccc(NC(=O)CN2CCc3ccccc3C2)cc1S(=O)(=O)N(C)C	0	0	0	0	0	?
Cc1ccc(Cn2nc(C)c(NC(=O)CSc3nc4c(c(C(F)(F)F)n3)CCc3ccccc3-4)c2C)cc1	0	0	0	-86	0	0
CCc1cccc(OCCCCN(CC)CC)c1	0	0	0	0	0	-73.5
CCOC(=O)C1CCCN(S(=O)(=O)Cc2ccccc2Cl)C1 (centres undefined)	0	0	0	-31	0	0
COC(=O)c1c(-c2ccc(N(C)C)cc2)oc2c1C(OC)CCC2 (centres undefined)	-	0	-	-	-	0
Cc1ccccc1CNC(=O)c1cc2ccccc2o1	-	0	-	-	-	0
c1coc(Cn2nnnc2CN2CCN(C3CCCC3)CC2)c1	0	0	0	0	0	-69
CC(C)c1ccc(Nc2c([N+](=O)[O-])c(=O)n(C)c3ccccc23)cc1	0	0	0	-50	0	0
COc1ccc(C(C)=O)cc1CSC(=N)N	0	0	0	0	0	-54
CCN1C/C(=C/c2ccc(N3CCOCC3)cc2)C(=O)/C(=C/c2ccc(N3CCOCC3)cc2)C1	?	0	88.4	0	0	0
CC(C)/C=C/C(=O)N1CCC(N2CCC(C(=O)NCC3CCCO3)CC2)CC1 (centres undefined)	-	0	-	-	-	0
Cc1cccc(N2CCN(C(=O)Cn3cnc4sc(C)c(S(=O)(=O)N5CCN(c6ncccn6)CC5)c4c3=O)CC2C)c1 (centres undefined)	-	0	0	0	0	-
Cc1cc(O)c(C(C)C)cc1N=Cc1ccccc1[N+](=O)[O-]	-	0	-	-	-	0
C/C(=N\NC(=O)c1cc(Br)ccc1O)c1cccs1	?	0	31.6	0	0	0
CC(C)NCCCCOc1cccc(Br)c1	0	0	0	0	0	?
SMILES	BCR signal inh	DRD3 agonist	D1 ag	D1 antagonist	D1 potentiator	DRD3 antagonist
CC1CCN(CC(O)COCCC23CC4CC(CC(C4)C2)C3)CC1 (centres undefined)	?	0	0	0	0	-57.4
Cc1ccc(-c2onc(C)c2C)cc1S(=O)(=O)NCc1ccc(N(C)C)cc1	-	0	0	-31.8	0	-
Cc1ccc(C)c(C(O)c2ncc(-c3ccccc3Cl)[nH]2)c1 (centres undefined)	-	0	-	-	-	0
CN1C(=O)c2ccccc2Sc2ccc(NC(=O)Nc3ccccc3F)cc21	-	0	0	0	0	-
Cc1ccccc1CNc1ncnc2cc(Cl)ccc12	0	0	0	0	0	0
O=C(NCCS(=O)(=O)N1CCN(c2ccc(F)cc2)CC1)c1ccco1	0	0	0	-42.3	0	?
COc1ccc(C2=NNC(c3cccnc3)=Nc3ccccc32)cc1	0	0	0	0	0	0
Cc1ccc(N2C(=O)[C@@H]3[C@H](C2=O)C2c4ccccc4C=NN2[C@@H]3C(=O)c2ccc(Cl)cc2)cc1 (some centres undefined)	0	0	0	0	0	0
CCN1C(=O)[C@@H]2[C@H](C1=O)[C@@H]1C(=O)Nc3ccccc3C(=O)N1[C@@H]2c1cccc(C)c1	0	44.6	0	0	0	0
CCc1cccc(NC(=O)Nc2ccc3c(c2)N(C)C(=O)c2ccccc2S3)c1	-	0	0	-39	0	-
Fc1ccc(C(c2nnc(-c3ccccc3)o2)N2CCN(c3ccccc3)CC2)c(Cl)c1 (centres undefined)	-	0	0	0	0	-
Cc1cc2oc(C(=O)Nc3nc(-c4ccccc4)ns3)c(C)c2cc1Cl	-	0	0	0	0	-
CC(=O)c1ccc(NC(=O)c2cn(-c3ccccc3)nc2-c2ccncc2)cc1	0	0	0	0	0	0
Cc1ccc2c(Sc3ccccc3)c(C(=O)NCc3ccccc3F)[nH]c2c1	-	0	0	-44	0	-
Cn1c(C(=O)NN)cc2cc(Oc3ccccc3)ccc21	0	0	0	-46	0	0
Cc1cc(Nc2ccccc2)nc(NCc2ccccc2)n1	?	0	0	0	0	?
CC(C)(C)C(=O)C1=C(O)C(=O)N(Cc2ccccc2)C1c1ccccc1F (centres undefined)	0	0	53.5	0	0	0
Cc1ccc(-c2onc(C)c2C)cc1S(=O)(=O)Nc1cccc(Cl)c1C	-	0	0	-39.1	0	-
O=C(Nc1cccc(C(F)(F)F)c1)c1ccc2c(c1)nnn2C1CCCC1	-	0	0	0	0	-
COc1ccc(-c2nnn(CC(=O)N(Cc3ccco3)C(C(=O)NCC3CCCO3)c3ccco3)n2)cc1 (centres undefined)	?	0	0	0	0	0
CCN1C(=NCCOC)N[C@@H](c2cccc(C(F)(F)F)c2)C(C(=O)OC)=C1C	0	0	0	0	0	?
COc1ccc(NC(=O)OCCN2CCN(Cc3ccccc3)CCC2=O)cc1	?	0	0	0	0	0
O=C(C1=NN(c2ccccc2)C2C(=O)N(c3ccc(Cl)cc3)C(=O)C12)c1ccccc1 (centres undefined)	0	0	192	0	0	0
